{"source": "PubChem BioAssay (Tox21)", "note": "Records with an inconclusive call do not appear. Entries that show only a call come without a potency. Activity calls are given as the source filed them. Unless noted, the call rests on the fitted dose curve.", "data": [{"system": "not listed separately", "assay": "qHTS assay to identify small molecule antagonists of the estrogen related receptor signaling pathway with the pleiotropic PPARgamma coactivator (PGC) from Tox21 10K library - cell viability counter screen (AID 1224840; active means well fitted cell-killing curve with a large enough effect in the repeat runs, not every such curve was filed as active; further: nearly all actives have a fitted effect of over 40% in size)", "details": "PGC/ERR reporter cells viability, CellTiter-Fluor, 17.5 h; series mostly up to 92.4 µM", "procedure,_shortened": "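PGC/ERR cells were seeded at 2,000 cells/well and left 6 hours at 37 C/5% CO2 before pin-tool addition of compounds in DMSO. After 17.5 hours at 37 C, CellTiter-Fluor was added and fluorescence read 30 minutes later.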", "values": [{"smiles": "C[N+]1(C)[C@@H]2CC[C@H]1CC(OC(=O)C(CO)c1ccccc1)C2", "note": "(some centres undefined)", "Potency": "inactive"}, {"smiles": "C=CC(=C)C", "Potency": "inactive"}, {"smiles": "O=C(N[C@H]1N=C(c2ccccc2F)c2cccc3c2N(CC3)C1=O)c1cc2ccccc2[nH]1", "Potency": "inactive"}, {"smiles": "Cc1ccn2nc(S(=O)(=O)Nc3c(F)cccc3F)nc2n1", "Potency": "inactive"}, {"smiles": "O=[N+]([O-])c1ccccc1-c1ccccc1", "Potency": "inactive"}, {"smiles": "CN", "Potency": "inactive"}, {"smiles": "CC1CN1", "note": "(centres undefined)", "Potency": "inactive"}, {"smiles": "O=[N+]([O-])c1ccc(CCl)cc1", "Potency": "inactive"}, {"smiles": "CC1CCCC1", "Potency": "inactive"}, {"smiles": "Oc1ccc([C@H]2CNCc3c2ccc(O)c3O)cc1O", "Potency": "inactive"}]}, {"system": "not listed separately", "assay": "qHTS assay to identify small molecule antagonists of the estrogen related receptor signaling pathway with the pleiotropic PPARgamma coactivator (PGC) from Tox21 10K library (AID 1224841; call rule not given here; further: actives are mostly falling curves and most rising ones were filed inactive; nearly all actives have a fitted effect of over 50% in size; further: potency means the concentration at half of the fitted maximal effect)", "details": "PGC/ERR reporter cell line, ONE-Glo luciferase, 18 h; series mostly up to 92.4 µM", "procedure,_shortened": "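PGC/ERR reporter cells were seeded at 2,000 cells/well and held 6 hours at 37 C/5% CO2 before pin-tool addition of compounds in DMSO. After 18 hours at 37 C, One-Glo was added and luminescence read after 30 minutes at room temperature.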", "values": [{"smiles": "CSSC", "Potency": "inactive"}, {"smiles": "Nc1ccc(N=Nc2ccccc2)cc1", "Potency": "inactive"}, {"smiles": "COP(=S)(OC)Oc1nc(Cl)c(Cl)cc1Cl", "Potency": "inactive"}, {"smiles": "CC(C)NCC(O)c1ccccc1Cl", "note": "(centres undefined)", "Potency": "inactive"}, {"smiles": "C[C@H]1[C@H](c2ccc(Cl)cc2)SC(=O)N1C(=O)NC1CCCCC1", "Potency": "61.1 µM (active)"}, {"smiles": "Cc1cc2c3c(c1)C(c1ccccc1)=N[C@@H](NC(=O)c1ccncc1)C(=O)N3CC2", "Potency": "inactive"}, {"smiles": "Cc1ccn2nc(S(=O)(=O)Nc3c(F)cccc3F)nc2n1", "Potency": "inactive"}, {"smiles": "O=[N+]([O-])c1ccccc1-c1ccccc1", "Potency": "inactive"}, {"smiles": "Oc1ccc([C@H]2CNCc3c2ccc(O)c3O)cc1O", "Potency": "inactive"}]}, {"system": "not listed separately", "assay": "qHTS assay to identify small molecule agonists of the estrogen related receptor signaling pathway with the pleiotropic PPARgamma coactivator (PGC) from Tox21 10K library (AID 1224842; active means well fitted activation curve with a large enough effect in the repeat runs; further: nearly all actives have a fitted effect of over 15% in size; further: potency means the concentration at half of the fitted maximal effect)", "details": "PGC/ERR reporter cell line, luciferase ONE-Glo, 18 h; series mostly up to 92.4 µM", "procedure,_shortened": "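PGC/ERR reporter cells (NTP line) were seeded 2,000 per well, rested 6 h at 37 C/5% CO2, then pin-dosed with compounds in DMSO for 18 h at 37 C; luciferase read by One-Glo luminescence after 30 min at room temperature.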", "values": [{"smiles": "CSSC", "Potency": "inactive"}, {"smiles": "Nc1ccc(N=Nc2ccccc2)cc1", "Potency": "3.06 µM (active)"}, {"smiles": "ClSC(Cl)(Cl)Cl", "Potency": "inactive"}, {"smiles": "CCCCON=O", "Potency": "inactive"}, {"smiles": "CC(C)NCC(O)c1ccccc1Cl", "note": "(centres undefined)", "Potency": "inactive"}, {"smiles": "C[C@H]1[C@H](c2ccc(Cl)cc2)SC(=O)N1C(=O)NC1CCCCC1", "Potency": "inactive"}, {"smiles": "Cc1cc2c3c(c1)C(c1ccccc1)=N[C@@H](NC(=O)c1ccncc1)C(=O)N3CC2", "Potency": "inactive"}, {"smiles": "CCCCCCCCCCCCCCn1cc[n+](C)c1", "Potency": "inactive"}, {"smiles": "Cc1ccn2nc(S(=O)(=O)Nc3c(F)cccc3F)nc2n1", "Potency": "inactive"}, {"smiles": "Oc1ccc([C@H]2CNCc3c2ccc(O)c3O)cc1O", "Potency": "inactive"}]}, {"target": "Thyrotropin receptor (Homo sapiens) (UniProt P16473)", "sequence (P16473 whole entry, looked up)": "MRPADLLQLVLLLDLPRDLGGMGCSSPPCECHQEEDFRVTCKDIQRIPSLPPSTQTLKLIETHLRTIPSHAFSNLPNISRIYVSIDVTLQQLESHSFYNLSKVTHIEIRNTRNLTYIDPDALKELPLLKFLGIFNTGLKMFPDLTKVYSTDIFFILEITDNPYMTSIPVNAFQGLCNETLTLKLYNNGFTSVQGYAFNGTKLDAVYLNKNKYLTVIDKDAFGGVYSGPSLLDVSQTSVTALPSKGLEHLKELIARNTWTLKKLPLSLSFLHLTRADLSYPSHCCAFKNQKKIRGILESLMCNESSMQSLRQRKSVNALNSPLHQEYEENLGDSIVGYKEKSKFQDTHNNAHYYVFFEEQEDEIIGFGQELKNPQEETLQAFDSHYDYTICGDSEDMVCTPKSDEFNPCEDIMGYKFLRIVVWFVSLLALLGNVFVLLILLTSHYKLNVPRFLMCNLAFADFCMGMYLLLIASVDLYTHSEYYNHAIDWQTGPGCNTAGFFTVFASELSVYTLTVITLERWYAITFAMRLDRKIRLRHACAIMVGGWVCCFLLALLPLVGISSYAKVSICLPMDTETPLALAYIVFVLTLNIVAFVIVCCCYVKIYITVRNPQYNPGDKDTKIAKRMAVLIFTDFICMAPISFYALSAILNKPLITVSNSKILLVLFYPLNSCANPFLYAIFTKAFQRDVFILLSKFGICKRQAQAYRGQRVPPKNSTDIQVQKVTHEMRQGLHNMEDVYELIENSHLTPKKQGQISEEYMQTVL", "assay": "qHTS assay to identify small molecule agonists of the thyroid stimulating hormone receptor (TSHR) signaling pathway (AID 1224843); further: nearly all actives have a fitted effect of over 45% in size; further: potency means the concentration at half of the fitted maximal effect", "details": "TSHR-HEK293 cells, cAMP HTRF, agonist mode, 30 min; series mostly up to 92.4 µM", "procedure,_shortened": "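Cell line HEK293 with TSHR; density 800/well. Exposure 30 min RT. Readout HTRF cAMP (cAMP-d2/anti-cAMP-cryptate), 1 h RT before reading.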", "values": [{"smiles": "COC(=O)c1ccccc1S(=O)(=O)NC(=O)Nc1nc(C)nc(OC)n1", "Potency": "inactive"}, {"smiles": "O=C(NC(=O)c1ccccc1Cl)Nc1ccc(OC(F)(F)F)cc1", "Potency": "inactive"}, {"smiles": "CC(Cc1ccccc1)N(C)Cc1ccco1", "note": "(centres undefined)", "Potency": "inactive"}, {"smiles": "CSSC", "Potency": "inactive"}, {"smiles": "Nc1ccc(N=Nc2ccccc2)cc1", "Potency": "inactive"}, {"smiles": "Nc1nc(N)nc(Cl)n1", "Potency": "inactive"}, {"smiles": "O=C(Nc1ccc(F)cc1F)c1cccnc1Oc1cccc(C(F)(F)F)c1", "Potency": "37.8 µM (active)"}, {"smiles": "COP(=S)(OC)Oc1nc(Cl)c(Cl)cc1Cl", "Potency": "inactive"}, {"smiles": "ClSC(Cl)(Cl)Cl", "Potency": "inactive"}, {"smiles": "CCN(CC)C(=O)N[C@@H]1C=C2c3cccc4[nH]cc(c34)C[C@@H]2N(C)C1", "Potency": "inactive"}, {"smiles": "CNC(=O)CSP(=O)(OC)OC", "Potency": "inactive"}, {"smiles": "CCCCON=O", "Potency": "inactive"}, {"smiles": "C[C@H]1[C@H](c2ccc(Cl)cc2)SC(=O)N1C(=O)NC1CCCCC1", "Potency": "inactive"}, {"smiles": "C#CCO", "Potency": "inactive"}, {"smiles": "Cc1cc2c3c(c1)C(c1ccccc1)=N[C@@H](NC(=O)c1ccncc1)C(=O)N3CC2", "Potency": "inactive"}, {"smiles": "COc1ccc(Cc2nccc3cc(OC)c(OC)cc23)cc1OC", "Potency": "9.44 µM (active)"}, {"smiles": "BrCCCBr", "Potency": "inactive"}, {"smiles": "N#Cc1ccc(N(CC(N)=O)CC(F)(F)F)cc1C(F)(F)F", "Potency": "inactive"}, {"smiles": "COCCC#N", "Potency": "inactive"}, {"smiles": "C[N+]1(C)[C@@H]2CC[C@H]1CC(OC(=O)C(CO)c1ccccc1)C2", "note": "(some centres undefined)", "Potency": "inactive"}, {"smiles": "C=CC(=C)C", "Potency": "inactive"}, {"smiles": "O=C(N[C@H]1N=C(c2ccccc2F)c2cccc3c2N(CC3)C1=O)c1cc2ccccc2[nH]1", "Potency": "inactive"}, {"smiles": "Cc1ccn2nc(S(=O)(=O)Nc3c(F)cccc3F)nc2n1", "Potency": "inactive"}, {"smiles": "O=[N+]([O-])c1ccccc1-c1ccccc1", "Potency": "inactive"}, {"smiles": "CN", "Potency": "inactive"}, {"smiles": "CC(C)=CCN1CC[C@@]2(C)c3cc(O)ccc3C[C@@H]1[C@@H]2C", "Potency": "inactive"}, {"smiles": "CC1CN1", "note": "(centres undefined)", "Potency": "inactive"}, {"smiles": "CC(Cc1ccc2c(c1)OCO2)NO", "note": "(centres undefined)", "Potency": "inactive"}, {"smiles": "O=[N+]([O-])c1ccc(CCl)cc1", "Potency": "inactive"}, {"smiles": "CC1CCCC1", "Potency": "inactive"}]}]}
